The results in this text go back to PubChem BioAssay.

Values joined by “and” are separate entries in the source; they are usually repeats but may differ in a detail not shown here. Equal entries are not always repeated. Active and inactive are the calls of the source.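 The calls were made as follows, unless noted: active = compounds whose cell count with miR-34 switched on is under 0.7 times the count with it off; inactive = the rest.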

A short description of assay [1]: differential killing of epithelial or mesenchymal cells, primary screen, imaging, PC-3E GFP, TEM4-18 mCherry, co-culture (AID 1345086;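 active = compounds killing one labelled cell type while sparing the other, by normalised counts and ratio limits, not self-fluorescent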;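 as to all read-outs here: cells exposed to compound for 72 h before imaging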;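 as to red/green cell ratio (normalised): normalised mesenchymal count divided by normalised epithelial count so high means epithelial killing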). The settings on record: imaging cell counts, at 1 µM; for red/green cell ratio (normalised): actives lie on both sides, counts scaled to control wells, 1 = unselective.
Assay [2] is described as follows: sensitizers of A549 cells to miR-34 induction, primary screen, imaging, A549 dox-inducible miR-34, nuclei and caspase counts (AID 1347080). The settings on record: A549 miR-34 inducible, Hoechst nuclei count, 48 h.
In assay [3] the target is NAD(+) hydrolase SARM1 (Homo sapiens) (UniProt Q6SZW1). As to the kind of experiment: SARM1 TIR NADase inhibitors, cell lysate, NAD-Glo luminescence (AID 1508614;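 active = compound whose remaining NAD level is above about 45 nM, limit read from the data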;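 also: higher remaining NAD means stronger inhibition of SARM1 NADase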). The note with it: SAM-TIR HEK293T lysate NADase, at 1 µM, stronger effect = higher value.
Assay [4] can be described thus: liver-stage malaria parasite growth inhibition, primary screen, cell-based, HepG2, luciferase luminescence, HepG2 viability (AID 624349; in the data active = parasite load remaining mostly below about 12%, no sharp cut-off; inactive = mostly above about 10%;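 also: 100% = mean of DMSO negative control wells on the same plate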). The note with it: P. berghei liver stage in HepG2, luciferase luminescence, concentration not given here; parasite load remaining: stronger effect = lower value; viability: measured here: HepG2 viability without parasites.
Assay [5] in a line: survival rescue of mitochondrial mutant cells in low glucose, primary screen, MELAS cybrids, Rieske KO mouse fibroblasts, CellTiter-Glo (AID 1508586;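 active = mean z-score across replicates of 1.96 or higher in either the MELAS or the Rieske mutant cell line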;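 also: z relative to plate mean and SD of compound and empty wells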). A general note: ATP-based viability assays read luminescence as a measure of living cells.
Assay [6] is described as follows: viability rescue of complex I mutant cybrids, primary screen, cell-based, galactose medium, ATP luminescence (AID 1645843;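 active = z-score of at least 1.8 in each of two replicates, scored against plate mean and spread of sample wells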;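 also: positive z means more ATP and so rescue of galactose-driven cybrid death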). The note with it: complex I mutant cybrid cells, 72 h, stronger effect = higher value.
Assay [7] deals with Mitogen-activated protein kinase 7 (Homo sapiens) (UniProt Q13164). Put plainly: ERK5 transactivation activators in reporter cells, primary screen, cell-based, HTS (AID 1508626;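 active = luciferase signal above three times the same-plate solvent-only control wells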;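 also: luciferase driven by Gal4-ERK5 fusion binding five Gal4 sites before minimal TATA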). The settings on record: HeLa Gal4-ERK5 transactivation, 18 h, at 5 µM, stronger effect = higher value.
Assay [8] in a line: hESC survival regulators, cell-based (AID 493140; call rule not given here;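 also: cells exposed to compounds for four days before counting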). The note with it: human embryonic stem cell survival screen; stronger effect = higher value.
Where [9] appears, read: measured here: epithelial PC-3E GFP cell survival.
Setting [10] is: measured here: mesenchymal TEM4-18 mCherry cell survival.
[11] abbreviates: stronger effect = lower value, cell number ratio, induced over uninduced.
Setting [12] is: measured here: relative caspase fold change +Dox/-Dox.
[13] abbreviates: measured here: total cells with miR-34 induction, stronger effect = lower value.
[14] abbreviates: measured here: total cells without miR-34 induction.
The mark [15] stands for this setting: MELAS cybrid survival, CellTiter-Glo 48 h, stronger effect = higher value.
The mark [16] stands for this setting: Rieske KO mouse fibroblast survival, CellTiter-Glo 72 h.

NAD(+) hydrolase SARM1 (Homo sapiens), sequence (Q6SZW1 whole entry, looked up): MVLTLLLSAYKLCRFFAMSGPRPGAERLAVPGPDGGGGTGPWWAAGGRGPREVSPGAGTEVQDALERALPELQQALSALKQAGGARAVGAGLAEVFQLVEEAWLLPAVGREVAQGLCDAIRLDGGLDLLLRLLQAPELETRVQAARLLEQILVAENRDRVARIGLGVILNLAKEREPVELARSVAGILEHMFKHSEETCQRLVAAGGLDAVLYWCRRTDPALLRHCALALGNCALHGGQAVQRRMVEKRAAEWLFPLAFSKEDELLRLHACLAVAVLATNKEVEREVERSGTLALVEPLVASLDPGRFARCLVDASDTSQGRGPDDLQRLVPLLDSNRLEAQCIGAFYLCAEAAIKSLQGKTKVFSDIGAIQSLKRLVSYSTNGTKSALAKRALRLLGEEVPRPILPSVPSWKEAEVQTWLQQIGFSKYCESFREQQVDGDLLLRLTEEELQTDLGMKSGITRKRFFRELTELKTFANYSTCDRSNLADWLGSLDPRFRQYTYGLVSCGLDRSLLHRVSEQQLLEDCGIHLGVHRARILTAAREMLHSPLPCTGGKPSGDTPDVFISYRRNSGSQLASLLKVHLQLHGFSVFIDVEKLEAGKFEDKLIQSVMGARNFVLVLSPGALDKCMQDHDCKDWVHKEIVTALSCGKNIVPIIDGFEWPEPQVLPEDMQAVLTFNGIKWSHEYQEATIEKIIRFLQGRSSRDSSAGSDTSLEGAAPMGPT
Mitogen-activated protein kinase 7 (Homo sapiens), sequence (Q13164 whole entry, looked up, the tested form may be a part): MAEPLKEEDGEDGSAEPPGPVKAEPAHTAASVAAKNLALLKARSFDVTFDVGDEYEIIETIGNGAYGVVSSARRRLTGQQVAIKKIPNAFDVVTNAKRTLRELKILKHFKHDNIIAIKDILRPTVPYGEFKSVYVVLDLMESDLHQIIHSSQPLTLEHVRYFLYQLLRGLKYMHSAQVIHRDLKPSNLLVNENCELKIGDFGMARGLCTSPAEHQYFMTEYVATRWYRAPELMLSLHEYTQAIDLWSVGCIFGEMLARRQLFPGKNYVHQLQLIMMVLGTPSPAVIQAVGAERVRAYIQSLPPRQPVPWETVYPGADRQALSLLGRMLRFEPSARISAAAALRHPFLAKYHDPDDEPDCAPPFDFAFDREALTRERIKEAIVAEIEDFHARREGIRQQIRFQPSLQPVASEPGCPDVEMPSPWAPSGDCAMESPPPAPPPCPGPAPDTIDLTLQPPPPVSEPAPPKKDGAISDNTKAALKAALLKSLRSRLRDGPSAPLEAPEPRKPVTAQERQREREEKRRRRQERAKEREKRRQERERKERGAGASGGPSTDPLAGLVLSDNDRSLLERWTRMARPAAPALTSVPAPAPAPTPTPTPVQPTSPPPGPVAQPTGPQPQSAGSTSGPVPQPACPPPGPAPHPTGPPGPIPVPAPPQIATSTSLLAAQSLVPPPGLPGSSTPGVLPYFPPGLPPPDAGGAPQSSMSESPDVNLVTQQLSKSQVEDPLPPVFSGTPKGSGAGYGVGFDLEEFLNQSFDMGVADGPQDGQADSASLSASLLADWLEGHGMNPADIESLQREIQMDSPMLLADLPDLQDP

For the compound `CCCCC(CC)CCC(CC(C)C)OS(=O)(=O)O` (stereo not given), the red/green cell ratio (normalised) in assay [1] is 0.93 (inactive). Moreover, the normalised cell number turned out to be 1.15 in assay [1] (setting [9]) and 1.07 in assay [1] (setting [10]). Moreover, the fold change in assay [2] (setting [11]) was 0.913 (inactive); in assay [2] (setting [12]), 0.896. Moreover, the results for the cell count in assay [2] (setting [13]) and in assay [2] (setting [14]) were 8490 and 9300, respectively. The remaining NAD in assay [3] is 10 nM (inactive).

As to `Cc1cc(-c2ccc(N=Nc3ccc4c(S(=O)(=O)O)cc(S(=O)(=O)O)c(N)c4c3O)c(C)c2)ccc1N=Nc1ccc2c(S(=O)(=O)O)cc(S(=O)(=O)O)c(N)c2c1O`, in assay [1], the red/green cell ratio (normalised) was 0.96 (inactive). Also, the normalised cell number amounted to 0.99 in assay [1] (setting [9]) and 0.95 in assay [1] (setting [10]). The fold change is 0.905 (inactive) in assay [2] (setting [11]) and 0.718 in assay [2] (setting [12]). Further, the figures for the cell count in assay [2] (setting [13]) and in assay [2] (setting [14]) were 8810 and 9740, respectively. Also, the remaining NAD in assay [3] is 10 nM (inactive).

As for `CCC(=O)O[C@H](CC(=O)O)C[N+](C)(C)C`, the red/green cell ratio (normalised) in assay [1] was 1.18 (inactive). Besides, the normalised cell number in assay [1] (setting [9]) amounted to 1.03; in assay [1] (setting [10]) it was 1.22. Also, the values for the fold change in assay [2] (setting [11]) and in assay [2] (setting [12]) were 0.986 (inactive) and 0.77, respectively. For the same compound, the figures for the cell count in assay [2] (setting [13]) and in assay [2] (setting [14]) were 8930 and 9060, respectively. Moreover, the remaining NAD in assay [3] is 10 nM (inactive).

For `CC(=O)Oc1cccc(C)c1`, the red/green cell ratio (normalised) in assay [1] was 1.03 (inactive). In addition, the normalised cell number in assay [1] (setting [9]) was determined as 0.86; in assay [1] (setting [10]) it was 0.89. For the same compound, the results for the fold change in assay [2] (setting [11]) and in assay [2] (setting [12]) were 0.912 (inactive) and 1.13, respectively. The cell count came out at 8300 in assay [2] (setting [13]) and 9090 in assay [2] (setting [14]). In assay [3], the remaining NAD was 10 nM (inactive).

As to `C=COCC(F)(F)F`, in assay [1], the red/green cell ratio (normalised) is 0.85 (inactive). The figures for the normalised cell number in assay [1] (setting [9]) and in assay [1] (setting [10]) were 1.12 and 0.96, respectively. Moreover, the fold change in assay [2] (setting [11]) is 0.911 (inactive); in assay [2] (setting [12]), 0.971. In addition, the values for the cell count in assay [2] (setting [13]) and in assay [2] (setting [14]) were 9000 and 9870, respectively. For the same compound, the remaining NAD in assay [3] is 10 nM (inactive).

Usually viability stands for a read-out of living cells in per cent, often relative to untreated cells. `CC(C)N1CCN(c2ccc(OC[C@H]3CO[C@](Cn4cncn4)(c4ccc(Cl)cc4Cl)O3)cc2)CC1`: the parasite load remaining in assay [4] is 37.3% (inactive). For the same compound, in assay [4], the viability came out at 97.4%. For the same compound, the red/green cell ratio (normalised) in assay [1] was 0.77 (inactive). The normalised cell number in assay [1] (setting [9]) amounted to 1.12; in assay [1] (setting [10]), 0.87. Moreover, the figures for the fold change in assay [2] (setting [11]) and in assay [2] (setting [12]) were 0.864 (inactive) and 1.54, respectively. Moreover, the cell count in assay [2] (setting [13]) amounted to 9020; in assay [2] (setting [14]) it was 10400. Moreover, the results for the z-score in assay [5] (setting [15]) and in assay [5] (setting [16]) were -0.379 (inactive) and 0.124, respectively. Further, in assay [3], the remaining NAD is 10 nM (inactive).

`CCN(CC)CCOCCOC(=O)C(CC)(CC)c1ccccc1`: the red/green cell ratio (normalised) in assay [1] was 1.07 (inactive). Further, the normalised cell number worked out at 0.85 in assay [1] (setting [9]) and 0.9 in assay [1] (setting [10]). Also, the fold change was 0.879 (inactive) and 0.86 (inactive) in assay [2] (setting [11]); 0.849 and 0.967 in assay [2] (setting [12]). The cell count was 7300 and 7460 in assay [2] (setting [13]); 8310 and 8670 in assay [2] (setting [14]). The results for the z-score in assay [5] (setting [15]), in assay [5] (setting [16]) and in assay [6] were -0.986 (inactive), -0.272 and -0.65 (inactive), respectively. For the same compound, the remaining NAD in assay [3] was 10 nM (inactive).

For `CC1=C(/C=C/C(C)=C/C=C/C(C)=C/C=C/C=C(C)/C=C/C=C(C)/C=C/C2=C(C)C(=O)CCC2(C)C)C(C)(C)CCC1=O`, the parasite load remaining in assay [4] was 32.7% (inactive). In addition, the viability in assay [4] turned out to be 102%. Moreover, the red/green cell ratio (normalised) in assay [1] is 1.05 (inactive). Besides, the normalised cell number in assay [1] (setting [9]) turned out to be 0.85; in assay [1] (setting [10]), 0.9. The fold change was 0.905 (inactive) in assay [2] (setting [11]) and 1.09 in assay [2] (setting [12]). The cell count in assay [2] (setting [13]) is 10100; in assay [2] (setting [14]) it was 11200. In addition, the z-score was 0.499 (inactive) in assay [5] (setting [15]), 1.32 in assay [5] (setting [16]) and 0.415 (inactive) in assay [6]. Besides, the luciferase signal in assay [7] is 100 AU (inactive).

As to `Nc1ccn(C2CSC(CO)O2)c(=O)n1` (stereo not given), the red/green cell ratio (normalised) in assay [1] is 1 (inactive). Besides, the normalised cell number in assay [1] (setting [9]) was 1.14; in assay [1] (setting [10]), 1.13. Moreover, the fold change in assay [2] (setting [11]) was 0.986 (inactive) and 0.882 (inactive); in assay [2] (setting [12]) it was 1.5 and 0.897. For the same compound, the cell count in assay [2] (setting [13]) is 10000 and 7840; in assay [2] (setting [14]) it was 10200 and 8880. The z-score in assay [5] (setting [15]) was -0.261 (inactive); in assay [5] (setting [16]) it was 0.414; in assay [6], 1.16 (inactive).

On to `CO[C@H](C(=O)[C@@H](O)[C@@H](C)O)[C@@H]1Cc2cc3cc(O[C@H]4C[C@@H](O[C@H]5C[C@@H](O)[C@H](O)[C@@H](C)O5)[C@@H](O)[C@@H](C)O4)c(C)c(O)c3c(O)c2C(=O)[C@H]1O[C@H]1C[C@@H](O[C@H]2C[C@@H](O[C@H]3C[C@](C)(O)[C@H](O)[C@@H](C)O3)[C@H](O)[C@@H](C)O2)[C@H](O)[C@@H](C)O1`, for which the parasite load remaining in assay [4] was -0.08% (active). In addition, the viability in assay [4] amounted to 93%. Also, the red/green cell ratio (normalised) in assay [1] was 0.96 (inactive). In addition, the results for the normalised cell number in assay [1] (setting [9]) and in assay [1] (setting [10]) were 0.29 and 0.28, respectively. In addition, the figures for the fold change in assay [2] (setting [11]) and in assay [2] (setting [12]) were 0.97 (inactive) and 0.963, respectively. Further, the results for the cell count in assay [2] (setting [13]) and in assay [2] (setting [14]) were 2240 and 2320, respectively. In addition, the results for the z-score in assay [5] (setting [15]), in assay [5] (setting [16]) and in assay [6] were 7.83 (active), -1.51 and -1.89 (inactive), respectively.

In the case of `CC(O)(CC(=O)O)CC(=O)O`, the red/green cell ratio (normalised) in assay [1] was 1.15 (inactive). Also, the results for the normalised cell number in assay [1] (setting [9]) and in assay [1] (setting [10]) were 0.86 and 0.99, respectively. The results for the fold change in assay [2] (setting [11]) and in assay [2] (setting [12]) were 0.913 (inactive) and 1.16, respectively. In addition, the cell count in assay [2] (setting [13]) is 8220; in assay [2] (setting [14]) it was 9000. Also, the remaining NAD in assay [3] was 10 nM (inactive).

Regarding `CCCCCCCC/C=C\CCCCCCCC(=O)O`, in assay [1], the red/green cell ratio (normalised) is 1.2 (inactive). The normalised cell number was determined as 0.8 in assay [1] (setting [9]) and 0.96 in assay [1] (setting [10]). Moreover, the fold change in assay [2] (setting [11]) is 0.965 (inactive) and 1.03 (inactive); in assay [2] (setting [12]) it was 0.674 and 0.77. The cell count in assay [2] (setting [13]) was 8820 and 6040; in assay [2] (setting [14]), 9140 and 5860. The remaining NAD in assay [3] was 10 nM (inactive).

Turning to `CC(C)Nc1ncccn1`, the red/green cell ratio (normalised) in assay [1] is 0.89 (inactive). In addition, the normalised cell number stood at 1.16 in assay [1] (setting [9]) and 1.03 in assay [1] (setting [10]). Besides, the fold change is 0.885 (inactive) in assay [2] (setting [11]) and 0.978 in assay [2] (setting [12]). The cell count was 8370 in assay [2] (setting [13]) and 9450 in assay [2] (setting [14]). Moreover, the remaining NAD in assay [3] is 10 nM (inactive).

On to `C=CCOC(Cn1ccnc1)c1ccc(Cl)cc1Cl` (stereo not given), for which the survival in assay [8] is 5.75 (inactive). The parasite load remaining in assay [4] is 62.3% (inactive) and 49.7% (inactive). Further, the viability in assay [4] was 79.2% and 101%. Also, in assay [1], the red/green cell ratio (normalised) was 1.13 (inactive). Besides, the normalised cell number in assay [1] (setting [9]) came to 1.28; in assay [1] (setting [10]) it was 1.45. For the same compound, the fold change is 0.977 (inactive) and 1.23 (inactive) in assay [2] (setting [11]); 0.912 and 0.451 in assay [2] (setting [12]). In addition, the cell count in assay [2] (setting [13]) was 7830 and 4360; in assay [2] (setting [14]) it was 8020 and 3550. Moreover, the z-score in assay [5] (setting [15]) is -0.315 (inactive); in assay [5] (setting [16]), -1.27. In assay [3], the remaining NAD was 10 nM (inactive).
